Measurements from PubChem BioAssay (NCI).
This is part of a sample that, as a whole, favours compounds with a hit. Of some 83,000 tested, about 20% had one in any assay.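 Each cell line was grown in a 96-well plate and treated with one concentration of compound for 48 hours. Values below 10 were considered active.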 Calls of active or inactive are those of the source.

Assays:
Test in all cases: NCI-60 one-dose screen, 48 h (100 = growth as untreated, 0 = no growth, -100 = all killed)
Settings in all cases: 10 µM unless noted
SK-MEL-2 melanoma = tested on: SK-MEL-2 melanoma
EKVX NSCLC = tested on: EKVX NSCLC
SN12C renal = tested on: SN12C renal
UO-31 renal = tested on: UO-31 renal
TK-10 renal = tested on: TK-10 renal
ACHN renal = tested on: ACHN renal
CAKI-1 renal = tested on: CAKI-1 renal
A498 renal = tested on: A498 renal
CCRF-CEM leukemia = tested on: CCRF-CEM leukemia
MOLT-4 leukemia = tested on: MOLT-4 leukemia
SR leukemia = tested on: SR leukemia
RPMI-8226 leukemia = tested on: RPMI-8226 leukemia
OVCAR-8 ovarian = tested on: OVCAR-8 ovarian
OVCAR-5 ovarian = tested on: OVCAR-5 ovarian
OVCAR-4 ovarian = tested on: OVCAR-4 ovarian
SK-OV-3 ovarian = tested on: SK-OV-3 ovarian
OVCAR-3 ovarian = tested on: OVCAR-3 ovarian
HS 578T breast = tested on: HS 578T breast
NCI/ADR-RES ovarian = tested on: NCI/ADR-RES ovarian
IGROV1 ovarian = tested on: IGROV1 ovarian

Measured: growth

CC1(C)C(N)=Nc2cc(OCCCN3Cc4ccccc4C3)c(OCC3CC3)cc21
inactive: SK-MEL-2 melanoma 108% | EKVX NSCLC 77.6% | SN12C renal 84.5% | UO-31 renal 58.6% | TK-10 renal 81.3% | ACHN renal 96.6% | CAKI-1 renal 52.5% | A498 renal 92% | CCRF-CEM leukemia 19.1% | MOLT-4 leukemia 36.1% | SR leukemia 32.4% | RPMI-8226 leukemia 44.3% | OVCAR-8 ovarian 76.8% | OVCAR-5 ovarian 83.2% | OVCAR-4 ovarian 91.4% | SK-OV-3 ovarian 75% | OVCAR-3 ovarian 80.6% | HS 578T breast 71.7% | NCI/ADR-RES ovarian 92.9%

CC(C)(C)n1cc(-c2ccnc(NCCNS(=O)(=O)c3ccc(O)cc3)c2)c(-c2cccc(O)c2)n1
inactive: SK-MEL-2 melanoma 108% | EKVX NSCLC 104% | SN12C renal 98.3% | UO-31 renal 91.2% | TK-10 renal 116% | ACHN renal 98.2% | CAKI-1 renal 103% | A498 renal 88.8% | CCRF-CEM leukemia 92.7% | MOLT-4 leukemia 95.1% | SR leukemia 88% | RPMI-8226 leukemia 80% | OVCAR-5 ovarian 97.1% | OVCAR-4 ovarian 94.1% | SK-OV-3 ovarian 116% | IGROV1 ovarian 112% | OVCAR-3 ovarian 114% | HS 578T breast 97.6%

COc1ccc(/C=C2\CN(C(=O)C(Cl)Cl)C/C(=C\c3ccc(OC)cc3)C2=O)cc1
inactive: SK-MEL-2 melanoma 68.6% | EKVX NSCLC 14.5% | TK-10 renal 20.4% | SK-OV-3 ovarian 41.6% | HS 578T breast 17.8% | NCI/ADR-RES ovarian 11.6%
active: SN12C renal -38.9% | UO-31 renal -97.8% | ACHN renal -58.3% | CAKI-1 renal -18.9% | A498 renal -73.1% | CCRF-CEM leukemia 9.77% | MOLT-4 leukemia 5.42% | SR leukemia 1.01% | RPMI-8226 leukemia -14.3% | OVCAR-5 ovarian 9.63% | OVCAR-4 ovarian 3.73% | IGROV1 ovarian -50.7% | OVCAR-3 ovarian -75.3%

COc1cnc2c(c1)C(=O)c1c-2n(CCCCl)c(=O)c2ccncc12
inactive: SK-MEL-2 melanoma 102% | EKVX NSCLC 79.1% | SN12C renal 70.4% | UO-31 renal 41.4% | TK-10 renal 87.3% | ACHN renal 37.3% | CAKI-1 renal 35.7% | A498 renal 73.2% | CCRF-CEM leukemia 34.6% | MOLT-4 leukemia 26.2% | SR leukemia 17.1% | RPMI-8226 leukemia 41.9% | OVCAR-8 ovarian 66.2% | OVCAR-5 ovarian 116% | OVCAR-4 ovarian 66.2% | SK-OV-3 ovarian 89.3% | HS 578T breast 84.3% | NCI/ADR-RES ovarian 59%
active: OVCAR-3 ovarian 2.98%

CN(C)CCCC1(c2ccc(F)cc2)OCc2cc(-c3cc4ccccc4s3)ccc21 (centres undefined)
inactive: SK-MEL-2 melanoma 72.3% | EKVX NSCLC 46.8% | SN12C renal 37% | UO-31 renal 21% | TK-10 renal 60.5% | ACHN renal 14.3% | CAKI-1 renal 21.4% | A498 renal 81% | OVCAR-5 ovarian 55.8% | OVCAR-4 ovarian 16.8% | SK-OV-3 ovarian 68% | HS 578T breast 27.2% | NCI/ADR-RES ovarian 23.7%
active: CCRF-CEM leukemia 4.59% | MOLT-4 leukemia -8.07% | SR leukemia -15% | RPMI-8226 leukemia -3.17% | OVCAR-8 ovarian 7.22%

NC1(CO)COC(c2ccccc2)OC1 (centres undefined)
inactive: SK-MEL-2 melanoma 102% | EKVX NSCLC 118% | SN12C renal 104% | UO-31 renal 87.6% | TK-10 renal 96.5% | ACHN renal 96.3% | CAKI-1 renal 103% | A498 renal 107% | CCRF-CEM leukemia 99.4% | MOLT-4 leukemia 89% | SR leukemia 83.5% | RPMI-8226 leukemia 108% | OVCAR-8 ovarian 103% | OVCAR-5 ovarian 94.9% | OVCAR-4 ovarian 130% | SK-OV-3 ovarian 101% | OVCAR-3 ovarian 126% | HS 578T breast 106% | NCI/ADR-RES ovarian 113%

O=c1c2ccccc2c(=O)c2c1sc1c(=O)c3ccc(O)cc3c(=O)c12
active: SK-MEL-2 melanoma -60.2% | EKVX NSCLC -57.7% | SN12C renal -88.2% | UO-31 renal -52% | TK-10 renal -95.4% | ACHN renal -77.3% | CAKI-1 renal -68.5% | A498 renal -98.3% | CCRF-CEM leukemia -23.3% | MOLT-4 leukemia -40.1% | SR leukemia -16.6% | RPMI-8226 leukemia -38.6% | OVCAR-5 ovarian -74.7% | OVCAR-4 ovarian -90.2% | SK-OV-3 ovarian -92.1% | IGROV1 ovarian -24% | OVCAR-3 ovarian -57.1% | HS 578T breast -5.23% | NCI/ADR-RES ovarian -14.1%

CCCCCCCCCCCCCCCCCC1=NC(C)(C)CN1CC(C)O (centres undefined)
inactive: SK-MEL-2 melanoma 84.6% | EKVX NSCLC 78.8% | SN12C renal 49.8% | UO-31 renal 68.8% | TK-10 renal 81.6% | ACHN renal 80.6% | CAKI-1 renal 84.7% | A498 renal 79.1% | CCRF-CEM leukemia 47.1% | MOLT-4 leukemia 34.9% | RPMI-8226 leukemia 78.8% | OVCAR-5 ovarian 89.4% | OVCAR-4 ovarian 94.4% | SK-OV-3 ovarian 80.9% | IGROV1 ovarian 66.1% | OVCAR-3 ovarian 46.6% | HS 578T breast 107% | NCI/ADR-RES ovarian 69.9%
active: SR leukemia -13.6%

O=C(CCSc1nnc2n(Cc3ccccc3)c(=O)c3c4c(sc3n12)CCCC4)N1CCN(c2ccccc2)CC1
inactive: SK-MEL-2 melanoma 99.1% | EKVX NSCLC 91.8% | SN12C renal 94.8% | UO-31 renal 94.5% | TK-10 renal 101% | ACHN renal 93.2% | CAKI-1 renal 92.8% | A498 renal 106% | CCRF-CEM leukemia 127% | MOLT-4 leukemia 111% | SR leukemia 121% | RPMI-8226 leukemia 112% | OVCAR-8 ovarian 110% | OVCAR-5 ovarian 91.7% | OVCAR-4 ovarian 115% | SK-OV-3 ovarian 108% | OVCAR-3 ovarian 95.9% | HS 578T breast 108% | NCI/ADR-RES ovarian 96.1%

Cc1cccc[n+]1C1c2ccccc2-c2ccccc21
inactive: SK-MEL-2 melanoma 90.2% | EKVX NSCLC 93.8% | SN12C renal 94.2% | UO-31 renal 90.7% | TK-10 renal 89.5% | ACHN renal 107% | CAKI-1 renal 100% | A498 renal 82.9% | CCRF-CEM leukemia 78.5% | MOLT-4 leukemia 98.3% | RPMI-8226 leukemia 70.7% | OVCAR-8 ovarian 96.6% | OVCAR-5 ovarian 99% | OVCAR-4 ovarian 97.8% | SK-OV-3 ovarian 73.3% | IGROV1 ovarian 92.2% | OVCAR-3 ovarian 98.5%

Nc1[nH]n2cc(-c3ccc(F)cc3)nc2c1N=Nc1ccc(S(N)(=O)=O)cc1
inactive: SK-MEL-2 melanoma 70.1% | EKVX NSCLC 108% | SN12C renal 68.9% | UO-31 renal 58.3% | TK-10 renal 83.8% | ACHN renal 52.3% | CAKI-1 renal 47.4% | A498 renal 40.1% | CCRF-CEM leukemia 66.6% | MOLT-4 leukemia 85.8% | RPMI-8226 leukemia 73.2% | OVCAR-8 ovarian 79% | OVCAR-5 ovarian 90.7% | OVCAR-4 ovarian 80.9% | SK-OV-3 ovarian 73.9% | IGROV1 ovarian 61.9% | OVCAR-3 ovarian 78.7% | HS 578T breast 66.8% | NCI/ADR-RES ovarian 105%

Cc1nc2cc(O)c(O)cc2cc1Oc1ccc(NC(=O)Nc2ccc(Cl)c(Cl)c2)cc1
inactive: SK-MEL-2 melanoma 77.7% | EKVX NSCLC 98.5% | SN12C renal 85.6% | UO-31 renal 58.6% | TK-10 renal 85.3% | ACHN renal 39% | CAKI-1 renal 27.3% | A498 renal 118% | CCRF-CEM leukemia 19.9% | MOLT-4 leukemia 12.6% | RPMI-8226 leukemia 75.7% | OVCAR-8 ovarian 47.7% | OVCAR-5 ovarian 122% | OVCAR-4 ovarian 67.7% | SK-OV-3 ovarian 44.9% | IGROV1 ovarian 67.1% | OVCAR-3 ovarian 67.9% | HS 578T breast 105% | NCI/ADR-RES ovarian 59%
